Counter-ions that a name gives are not always drawn.
Key:
Conditions in all cases: 20 µM; incubation time: 27 h, anaerobic, 37 °C;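 for the amine columns active = adjusted P below 0.05 in both replicates with a change the same way and a mean fold change under 0.8 or over 1.25; inactive = the rest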
[1] = tested on: Clostridium sporogenes DSM 1664; test: growth (OD595) fold change vs plate DMSO controls (fold change (ratio)); higher = more growth
In short: (§1)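 Absorbance at 595 nm was read after shaking the anaerobic mGAM cultures, which had grown in 96-well plates for 27 h at 37 °C. After blank subtraction and background correction against 20 µM compound solutions in water, a calibration factor of 5 gave OD values. Growth is the fold change against the median of the plate's DMSO controls. Values are the mean of 2 biological replicates, with fold changes above 1.5 set to NA.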

Escherichia coli IAI1 [2] = test: as above
In short: as §1

[3] = tested on: Klebsiella aerogenes DSM 30053; test: as above
In short: as §1

[4] = tested on: Ruminococcus gnavus DSM 108212; test: as above
In short: as §1

[5] = tested on: Klebsiella aerogenes DSM 30053; test: fold change of Histamine concentration vs plate DMSO controls (fold change (ratio)); higher = more amine produced, active = hit call of the paper (significant change in both replicates, either direction)
In short: (§2)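 Anaerobic mGAM cultures of four gut bacterial strains were grown at 37 °C for 27 h in 80 µL wells, starting at OD 0.1 before 1:1 dilution. Compounds were at 20 µM final (sweeteners 50 µM). Whole cultures were extracted with cold acetonitrile/methanol containing 0.1% formic acid and centrifuged. Amines were quantified by LC–triple-quadrupole MS (dynamic MRM) against external calibration curves and drift-corrected within batch. Each value is the fold change versus plate DMSO controls, averaged over 2 biological replicates.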

[6] = tested on: Clostridium sporogenes DSM 1664; test: fold change of Tryptamine concentration vs plate DMSO controls (fold change (ratio)); higher = more amine produced, active = hit call of the paper (significant change in both replicates, either direction)
In short: as §2

[7] = tested on: Ruminococcus gnavus DSM 108212; test: as above
In short: as §2

Escherichia coli IAI1 [8] = test: fold change of Putrescine concentration vs plate DMSO controls (fold change (ratio)); higher = more amine produced, active = hit call of the paper (significant change in both replicates, either direction)
In short: as §2

[9] = tested on: Klebsiella aerogenes DSM 30053; test: as above
In short: as §2

Escherichia coli IAI1 [10] = test: fold change of Cadaverine concentration vs plate DMSO controls (fold change (ratio)); higher = more amine produced, active = hit call of the paper (significant change in both replicates, either direction)
In short: as §2

[11] = tested on: Klebsiella aerogenes DSM 30053; test: as above
In short: as §2

[12] = tested on: Ruminococcus gnavus DSM 108212; test: fold change of 2-Phenylethylamine concentration vs plate DMSO controls (fold change (ratio)); higher = more amine produced, active = hit call of the paper (significant change in both replicates, either direction)
In short: as §2

SMILES | growth [1] | growth (Escherichia coli IAI1 [2]) | growth [3] | growth [4] | fold change of Histamine concentration [5] | fold change of Tryptamine concentration [6] | fold change of Tryptamine concentration [7] | fold change of Putrescine concentration (Escherichia coli IAI1 [8]) | fold change of Putrescine concentration [9] | fold change of Cadaverine concentration (Escherichia coli IAI1 [10]) | fold change of Cadaverine concentration [11] | fold change of 2-Phenylethylamine concentration [12]
CC(N)C(O)c1ccccc1 (centres undefined) [Phenylpropanolamine hydrochloride] | 0.914 | 1.04 | 0.98 | 1.21 | 1.1 (inactive) | 1.22 (inactive) | 1.07 (inactive) | 1.06 (inactive) | 1.03 (inactive) | 1.05 (inactive) | 0.982 (inactive) | 1.08 (inactive)
CC(COc1ccc(Oc2ccccc2)cc1)Oc1ccccn1 (centres undefined) | 1.06 | 0.987 | 1.01 | 0.945 | 1.02 (inactive) | 1.02 (inactive) | 1.06 (inactive) | 1.01 (inactive) | 1.03 (inactive) | 1.02 (inactive) | 1.02 (inactive) | 1.08 (inactive)
CCCCC(C#N)(Cn1cncn1)c1ccc(Cl)cc1 (centres undefined) | 1.07 | 1.07 | 1.01 | 1.14 | 0.939 (inactive) | 1.2 (inactive) | 1.07 (inactive) | 0.908 (inactive) | 0.815 (inactive) | 0.907 (inactive) | 1.16 (inactive) | 1.14 (inactive)
NCC1(CC(=O)O)CCCCC1 [Gabapentin] | 1.14 | 1.15 | 1.03 | 1 | 1.04 (inactive) | 0.986 (inactive) | 1.03 (inactive) | 1.03 (inactive) | 1 (inactive) | 1.02 (inactive) | 0.985 (inactive) | 1.07 (inactive)
CC(CCc1ccccc1)NC(C)C(O)c1ccc(O)cc1 (centres undefined) [Nylidrin] | 0.853 | 1.13 | 1.21 | 1 | 1 (inactive) | 0.986 (inactive) | 0.929 (inactive) | 1.03 (inactive) | 1.05 (inactive) | 0.961 (inactive) | 1.02 (inactive) | 0.902 (inactive)
O=c1c2ccccc2[se]n1-c1ccccc1 [Ebselen] | 1.02 | 1.12 | 1.14 | 1.14 | 0.916 (inactive) | 0.823 (inactive) | 0.801 (inactive) | 1.02 (inactive) | 0.959 (inactive) | 0.953 (inactive) | 0.984 (inactive) | 0.851 (inactive)
C[N+]1(C)CCCC(OC(=O)C(O)(c2ccccc2)c2ccccc2)C1 (centres undefined) [Mepenzolate bromide] | 0.917 | 0.957 | 1.02 | 0.882 | 0.962 (inactive) | 1 (inactive) | 1.03 (inactive) | 0.871 (inactive) | 1.02 (inactive) | 1.03 (inactive) | 1.01 (inactive) | 1.02 (inactive)
Nc1c([N+](=O)[O-])ccc(Oc2ccccc2)c1Cl | 0.859 | 0.991 | 0.998 | 1.03 | 0.974 (inactive) | 1.02 (inactive) | 1.01 (inactive) | 0.973 (inactive) | 1.01 (inactive) | 1.04 (inactive) | 1.01 (inactive) | 0.982 (inactive)
CC[C@@]1([C@@H]2O[C@@H]([C@H]3O[C@@](O)(CO)[C@H](C)C[C@@H]3C)C[C@@H]2C)CC[C@H]([C@]2(C)CC[C@]3(C[C@H](O)[C@@H](C)[C@@H]([C@@H](C)[C@@H](OC)[C@H](C)C(=O)O)O3)O2)O1 [Monensin sodium salt] | 0.0614 | 1.09 | 1 | 0.204 | 0.975 (inactive) | 0.0398 (active) | 0.0682 (active) | 1.09 (inactive) | 1 (inactive) | 0.966 (inactive) | 0.999 (inactive) | 0.0948 (active)
CC(=O)OC1CN2CCC1CC2 (centres undefined) [Aceclidine hydrochloride] | 1.15 | 1.09 | 1.01 | 1.13 | 0.864 (inactive) | 1.02 (inactive) | 1.03 (inactive) | 1.02 (inactive) | 0.959 (inactive) | 0.951 (inactive) | 1.02 (inactive) | 1.01 (inactive)
COC(=O)N(OC)c1ccccc1COc1ccn(-c2ccc(Cl)cc2)n1 | 0.99 | 0.988 | 1.07 | 1.02 | 1.02 (inactive) | 1.02 (inactive) | 0.921 (inactive) | 1.04 (inactive) | 1.02 (inactive) | 1.01 (inactive) | 1 (inactive) | 0.888 (inactive)
CC(C)N(C)S(=O)(=O)NC(=O)c1cc(-n2c(=O)cc(C(F)(F)F)n(C)c2=O)c(F)cc1Cl | 0.954 | 0.981 | 1 | 1.03 | 0.99 (inactive) | 1.03 (inactive) | 0.884 (inactive) | 0.983 (inactive) | 0.985 (inactive) | 1.01 (inactive) | 0.993 (inactive) | 0.819 (inactive)
CC(C)N(C(=O)COc1nnc(C(F)(F)F)s1)c1ccc(F)cc1 | 0.961 | 0.973 | 1.01 | 0.978 | 1.02 (inactive) | 1.01 (inactive) | 0.886 (inactive) | 1 (inactive) | 1 (inactive) | 1.02 (inactive) | 0.989 (inactive) | 0.832 (inactive)
COP(=O)(OC)OC=C(Cl)Cl | 1.05 | 1.03 | 0.995 | 1.07 | 0.89 (inactive) | 1.05 (inactive) | 1.06 (inactive) | 0.985 (inactive) | 0.921 (inactive) | 0.964 (inactive) | 1.06 (inactive) | 1.07 (inactive)
C#CCOc1ccc(CCNC(=O)C(OCC#C)c2ccc(Cl)cc2)cc1OC (centres undefined) | 1 | 1.06 | 1.03 | 0.954 | 0.95 (inactive) | 0.986 (inactive) | 0.989 (inactive) | 1.05 (inactive) | 1.01 (inactive) | 0.933 (inactive) | 1.01 (inactive) | 0.964 (inactive)
CC(C)CC(C)c1sccc1NC(=O)c1cn(C)nc1C(F)(F)F (centres undefined) | 1.03 | 1.05 | 1.01 | 0.961 | 0.988 (inactive) | 0.935 (inactive) | 1.03 (inactive) | 1.05 (inactive) | 1.01 (inactive) | 1 (inactive) | 0.991 (inactive) | 1.03 (inactive)
CCC(=O)Nc1ccc(Cl)c(Cl)c1 | 0.942 | 0.949 | 0.942 | 1.01 | 1.11 (inactive) | 0.963 (inactive) | 1.02 (inactive) | 1.01 (inactive) | 0.863 (inactive) | 0.929 (inactive) | 1.16 (inactive) | 1.13 (inactive)
COP(N)(=O)SC (centres undefined) | 1.17 | 1.07 | 1.12 | 1.01 | 0.935 (inactive) | 0.998 (inactive) | 1.05 (inactive) | 1.05 (inactive) | 1.01 (inactive) | 0.966 (inactive) | 1.02 (inactive) | 1.06 (inactive)
COc1cc(OC)nc(NC(=O)NS(=O)(=O)c2ncccc2C(=O)N(C)C)n1 | 1.19 | 1.03 | 1.02 | 1.22 | 0.96 (inactive) | 0.975 (inactive) | 1.01 (inactive) | 0.924 (inactive) | 1.03 (inactive) | 1.01 (inactive) | 1.01 (inactive) | 0.998 (inactive)
C[C@@H]1[C@@H](c2ccc(Cl)cc2)SC(=O)N1C(=O)NC1CCCCC1 | 1.01 | 1.08 | 1.07 | 1 | 0.918 (inactive) | 0.989 (inactive) | 0.913 (inactive) | 0.955 (inactive) | 1.03 (inactive) | 0.972 (inactive) | 1.02 (inactive) | 0.882 (inactive)
O=C(O)C(F)(F)C(F)(F)C(F)(F)C(F)(F)C(F)(F)C(F)(F)C(F)(F)C(F)(F)C(F)(F)F [PFDeA (Perfluorodecanoic acid)] | 1.11 | 1.04 | 1.04 | 1.24 | 1.02 (inactive) | 0.916 (inactive) | 0.999 (inactive) | 1.02 (inactive) | 0.996 (inactive) | 1.01 (inactive) | 1 (inactive) | 0.962 (inactive)
CCC(=O)O[C@@](Cc1ccccc1)(c1ccccc1)[C@@H](C)CN(C)C [Levopropoxyphene napsylate] | 1.06 | 1.03 | 1.05 | 1.18 | 0.942 (inactive) | 1.04 (inactive) | 1.01 (inactive) | 1.03 (inactive) | 1 (inactive) | 1.03 (inactive) | 1.01 (inactive) | 1.03 (inactive)
C[C@]12CC[C@H](O)C[C@@H]1CC[C@@H]1[C@@H]2CC[C@]2(C)C(=O)CC[C@@H]12 [Epiandrosterone] | 1.01 | 1.01 | 0.974 | 0.678 | 1.04 (inactive) | 0.953 (inactive) | 0.973 (inactive) | 0.99 (inactive) | 1.02 (inactive) | 1.02 (inactive) | 1 (inactive) | 0.962 (inactive)
COc1ccc(OC)c(C(O)C(C)N)c1 (centres undefined) [Methoxamine hydrochloride] | 0.777 | 0.736 | 0.696 | 0.0622 | 1.06 (inactive) | 1.07 (inactive) | 0.161 (active) | 1.05 (inactive) | 1 (inactive) | 0.968 (inactive) | 0.988 (inactive) | 0.165 (active)
O=[N+]([O-])c1ccc2ccc3cccc4ccc1c2c34 [1-Nitropyrene] | 0.638 | 1.04 | 1 | 0.914 | 0.971 (inactive) | 0.785 (inactive) | 0.952 (inactive) | 1.03 (inactive) | 1 (inactive) | 0.96 (inactive) | 1.01 (inactive) | 0.967 (inactive)
Cc1c(COC(=O)[C@@H]2[C@H](/C=C(\Cl)C(F)(F)F)C2(C)C)cccc1-c1ccccc1 (racemic) | 1.05 | 1.09 | 0.978 | 1.13 | 1.02 (inactive) | 0.975 (inactive) | 1.03 (inactive) | 1 (inactive) | 0.953 (inactive) | 0.864 (inactive) | 0.989 (inactive) | 1.07 (inactive)
CN1CCC2(C)c3cc(O)ccc3N(C)C12 (single isomer, unassigned; (-)) [(-) Eseroline fumarate salt] | 1.01 | 1.04 | 1.03 | 1.16 | 1 (inactive) | 1.02 (inactive) | 0.951 (inactive) | 0.99 (inactive) | 1 (inactive) | 0.994 (inactive) | 0.995 (inactive) | 0.954 (inactive)

From the supplement of paper PMC12494721
